This is part of a sample that, as a whole, favours compounds with a hit. Of some 83,000 tested, about 20% had one in any assay.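 Growth was measured after 48 h exposure to one concentration of compound in 96-well plates. Values under 10 count as active.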 Values without a mark were called inactive. The source made the active and inactive calls.
How the values were obtained:
Test in all cases: NCI-60 one-dose screen, 48 h (100 = growth as untreated, 0 = no growth, -100 = all killed)
Conditions in all cases: 10 µM unless noted
NCI-H23 lung = system: NCI-H23 lung
NCI-H226 lung = system: NCI-H226 lung
NCI-H322M lung = system: NCI-H322M lung
HOP-62 NSCLC = system: HOP-62 NSCLC
NCI-H460 lung = system: NCI-H460 lung
HOP-92 NSCLC = system: HOP-92 NSCLC
NCI-H522 lung = system: NCI-H522 lung
A549/ATCC NSCLC = system: A549/ATCC NSCLC
786-0 renal = system: 786-0 renal
COLO 205 colon = system: COLO 205 colon

Row | Compound | growth (NCI-H23 lung) | growth (NCI-H226 lung) | growth (NCI-H322M lung) | growth (HOP-62 NSCLC) | growth (NCI-H460 lung) | growth (HOP-92 NSCLC) | growth (NCI-H522 lung) | growth (A549/ATCC NSCLC) | growth (786-0 renal) | growth (COLO 205 colon)
1 | COc1cc2nc(Nc3cccc(F)c3)nc(Nc3cc(C)[nH]n3)c2cc1OC | -71.2% [20 µM] (active) | -49.4% [20 µM] (active) | -100% [20 µM] (active) | -53.2% [20 µM] (active) | -69.7% [20 µM] (active) | -88.9% [20 µM] (active) | -42% [20 µM] (active) | -55% [20 µM] (active) | -81.8% [20 µM] (active) | -60.9% [20 µM] (active)
2 | COc1ccc2nc(Cl)c(/C=C/C(=O)c3ccc(NC(=O)CSc4nnc(-c5ccc(Cl)c(Cl)c5)n4-c4ccccc4)cc3)cc2c1 | 96.5% | 96.8% | 93.6% | 83.2% | 97.7% | 67.8% | 74.1% | 69.7% | 92.3% | 101%
3 | CN1CCN(Cc2ccc(NC(=O)c3cncc(C#Cc4cncc5ncccc45)c3)cc2C(F)(F)F)CC1 | 15% | 12.7% | 18% | 10.4% | -47.3% (active) | -34.9% (active) | 19.7% | 17.7% | 38.3% | -23% (active)
4 | Cc1cccc(NC(=O)CSc2nc3ccc([N+](=O)[O-])cc3[nH]2)c1 | 69.7% | 71% | 97.2% | 115% | 84.7% | 21% | 61% | 82.7% | 84.8% | 90.1%
5 | O=C(OC[C@@H]1CO1)c1cccc2c(=O)c3ccccc3[nH]c12 | -58.5% (active) | -24.6% (active) | -13% (active) | -26% (active) | -21.8% (active) | -25.5% (active) | -49.9% (active) | -20% (active) | -8.54% (active) | -37.3% (active)
6 | CC(C)(C)C(=O)/C=C/c1ccc([N+](=O)[O-])cc1 | 85.7% | 69.6% | 103% | 103% | 97.9% | 67.5% | 40% | 66.8% | 97.5% | 82.5%
7 | COc1cc(C(=O)C(=O)c2cc(OC)c(O)c(OC)c2)cc(OC)c1O | 101% | 91% | 94.4% | 93.2% | 101% | 91.7% | 89.6% | 99.5% | 103% | 105%
8 | CC[C@H](Nc1nc(N)nc(C)c1C#N)c1nc2cccc(NCCCCCC(=O)NO)c2c(=O)n1-c1ccccc1 | 73.3% | 75% | 75.9% | 66.2% | 77% | 27.2% | 53.2% | 79.3% | 27.5% | 86.2%
9 | COc1ccc2c(c1)c(-c1nonc1-c1c[nH]c3ccc(Br)cc13)cn2C | 55.6% | 84.6% | 55.8% | 29.6% | 23.7% | 75.6% | 11.3% | 28.1% | 58.6% | 23.9%
10 | COc1cc(-c2nc(NC(C)=O)sc2-c2ccnc(NCCNS(=O)(=O)c3ccccc3)n2)ccc1Cl | 63.4% | 57.1% | 79.1% | 34.2% | 11.8% | 25.3% | 9.14% (active) | 25.6% | 34.7% | 2.47% (active)
11 | NC(=O)c1ccc(NC(=O)c2oc3ccccc3c2-c2cnn(-c3ccccc3)c2)cc1 | -21.9% [50 µM] (active) | 13.9% [50 µM] | 23.7% [50 µM] | 5.91% [50 µM] (active) | 5.78% [50 µM] (active) | -27.3% [50 µM] (active) | 21.4% [50 µM] | 8.08% [50 µM] (active) | -26.8% [50 µM] (active) | 19.9% [50 µM]
12 | Cn1c(/C=C/[N+](=O)[O-])cc2ccccc21 | -24.5% (active) | 4.78% (active) | 105% | 76.7% | 62.7% | 84% | 70.5% | 48% | 75.7% | 12.5%

From PubChem BioAssay (NCI)
